Of roughly 21,000 targets only a part is listed; those with the largest changes were picked by preference.
Compound: CC1Cc2ccccc2N1C(=O)C1CCCN(C1)C(=O)CCl (mixture of isomers) [TRIM25 ligand 11 (diastereomer mixture)]
Assay: probe-labelled cysteine peptide fold change vs DMSO (competition) (log2 fold change); higher = less target engagement (more negative = stronger competition)
Details: THP-1, incubation time: 4 h
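Note: competitive chemoproteomic profiling in live THP-1 cells with an iodoacetamide desthiobiotin (IA-DTB) probe, comparing probe-labelled peptide intensities in compound-treated cells against DMSO-treated controls.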

Target	probe-labelled cysteine peptide fold change (10 µM)	probe-labelled cysteine peptide fold change (50 µM)
EIF3M_Q7L2H7_52_GAEISEENSEGGLHVDLAQIIEACDVCLKEDDK (UniProt Q7L2H7)	0.0157	0.134
EXOC5_O00471_194_YHDLECQLIQEFTSAQR (UniProt O00471)	0.139	0.157
FASN_P49327_2369_AKLTPGCEAEAETEAICFFVQQFTDMEHNR (UniProt P49327)	-0.0758	-0.005
EEF1A1_P68104_411_FLKSGDAAIVDMVPGKPMCVESFSDYPPLGR (UniProt P68104)	0.947	1.14
EIF1_P41567_94_NICQFLVEIGLAKDDQLK (UniProt P41567)	-1.14	-0.0838
FRRS1_Q6ZNA5_107_NAEDLNGPPIGSFTLIDSEVSQLLTCEDIQGSAVSHR (UniProt Q6ZNA5)	0.66	0.341
ELP3_Q9H9T3_456_CSEETFR (UniProt Q9H9T3)	0.298	0.202
F2_P00734_564_RGDACEGDSGGPFVMK (UniProt P00734)	0.606	0.325
EPHX2_P34913_232_VTGIQLLNTPAPLPTSCNPSDMSHGYVTVKPR (UniProt P34913)	0.149	-0.204
FAM241A_Q8N8J7_2_CSAGELLR (UniProt Q8N8J7)	0.306	0.559
EIPR1_Q53HC9_95_VLTCAAVWR (UniProt Q53HC9)	0.109	0.137
FBN2_P35556_941_CELDTACPR (UniProt P35556)	0.213	0.26
FHL2_Q14192_275_GFLTERDDILCPDCGK (UniProt Q14192)	-0.0813	-0.0756
ENOSF1_Q7L5Y1_67_GTEVVVCAVNALAHHVLNK (UniProt Q7L5Y1)	-0.0438	0.0621
FLNB_O75369_991_KVVPCLVTPVTGR (UniProt O75369)	-0.0645	-0.0535
F2_P00734_407_WVLTAAHCLLYPPWDK (UniProt P00734)	0.631	0.154
FTH1_P02794_91_KPDCDDWESGLNAMECALHLEK (UniProt P02794)	0.166	0.847
FUBP3_Q96I24_366_CGLVIGK (UniProt Q96I24)	-0.0888	0.0606
EIF3K_Q9UBQ5_87_CMIDQAHQEERPIR (UniProt Q9UBQ5)	0.0313	0.0963

Target	probe-labelled cysteine peptide fold change (10 µM)	probe-labelled cysteine peptide fold change (50 µM)
FAM111B_Q6SJ93_351_NYYFCSLPR (UniProt Q6SJ93)	-0.00273	0.026
FAR2_Q96K12_104+111_EDMQELLSCTNIIFHCAATVR (UniProt Q96K12)	0.0855	0.0839
FECH_P22830_403_QLTLSCPLCVNPVCR (UniProt P22830)	0.0323	0.0221
FAM111B_Q6SJ93_212_LCIYALK (UniProt Q6SJ93)	-0.05	-0.0141
EIF1B_O60739_69_FACNGTVIEHPEYGEVIQLQGDQRK<|>EIF1_P41567_69_FACNGTVIEHPEYGEVIQLQGDQRK (UniProt P41567+O60739)	-0.358	-0.022
FGD3_Q5JSP0_284_QEVCGNLTLQHHMLEPVQR (UniProt Q5JSP0)	0.0112	-0.0514
FNBP1_Q96RU3_511_RQSGLYDSQNPPTVNNCAQDR (UniProt Q96RU3)	0.269	-0.0608
EHHADH_Q08426_227+233_QHPGCLAQEACVR (UniProt Q08426)	0.147	0.0162
EPRS_P07814_1301+1309_VACVQVVIIPCGITNALSEEDK (UniProt P07814)	-0.162	-0.139
ETFDH_Q16134_387_LTFPGGLLIGCSPGFMNVPK (UniProt Q16134)	-0.688	-0.698
ECM1_Q16610_269_FSCFQEEAPQPHYQLR (UniProt Q16610)	0.855	0.858
EIF3D_O15371_438_WTCCALLAGSEYLK (UniProt O15371)	-0.0143	0.0445
EXOSC8_Q96B26_60_LGNTTVICGVK (UniProt Q96B26)	0.0322	0.0231
FUBP3_Q96I24_109_IQAESGCK (UniProt Q96I24)	0.00832	0.192
FAM98B_Q52LJ0_220_INDALSCEYECR (UniProt Q52LJ0)	-0.00202	0.0911
EDC4_Q6P2E9_838_ETCSTLAESPR (UniProt Q6P2E9)	-0.0668	-0.146
FH_P07954_434_LLGDASVSFTENCVVGIQANTER (UniProt P07954)	-0.504	-0.961
EFTUD2_Q15029_476_IEHTYTGGVDSDLGEAMSDCDPDGPLMCHTTK (UniProt Q15029)	-0.11	-0.51
ELP5_Q8TE02_151_LPCTTLCQVLHAVSHQDSCPGDSSSVGK (UniProt Q8TE02)	0.0565	0.114
